Data as given in PubChem BioAssay (NCI).
Compounds without any hit were thinned out: in the full panel of roughly 79,000, 15% have a hit. A number with no mark means an inactive call. Calls of active or inactive are those of the source. Rule as the data show it: active = growth inhibition above about 70%; inactive = the rest.

Experiments:
[1] = NCI Yeast Anticancer Drug Screen. Data for the rad50 strain (AID 155);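 also: 0% = growth of vehicle-only cultures of the same strain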; details: S. cerevisiae rad50 strain growth inhibition, stronger effect = higher value
Outline: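 Compounds were tested on a yeast strain with an engineered DNA damage repair alteration; the reported value is growth inhibition normalised to vehicle treatment.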

[2] = NCI Yeast Anticancer Drug Screen. Data for the mec2-1 strain (AID 157); details: S. cerevisiae mec2-1 strain, stronger effect = higher value
Outline: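 Compounds were applied to mec2-1 yeast cells. Their growth was then compared with that of vehicle-treated cultures to give growth inhibition.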

[3] = NCI Yeast Anticancer Drug Screen. Data for the sgs1 mgt1 strain (AID 161);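 also: 0% = growth of cultures given vehicle only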; details: S. cerevisiae sgs1 mgt1 strain, stronger effect = higher value
Outline: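 Growth of a repair-deficient yeast mutant was monitored after compound treatment and expressed as inhibition relative to vehicle-treated cultures.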

[4] = NCI Yeast Anticancer Drug Screen. Data for the cln2 rad14 strain (AID 165);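 also: 0% = growth equal to vehicle treated cultures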; details: S. cerevisiae cln2 rad14 strain, stronger effect = higher value
Outline: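 Strain: cln2 rad14 yeast, altered in cell cycle control and DNA damage repair. Read-out: growth inhibition vs vehicle.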

[5] = NCI Yeast Anticancer Drug Screen. Data for the bub3 strain (AID 167); details: S. cerevisiae bub3 mutant strain, stronger effect = higher value
Outline: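 Growth of a checkpoint-deficient yeast mutant is measured after compound exposure. Values represent inhibition relative to vehicle.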

[6] = NCI Yeast Anticancer Drug Screen. Data for the mlh1 rad18 strain (AID 175); details: S. cerevisiae mlh1 rad18 strain growth inhibition, stronger effect = higher value
Outline: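 A repair-deficient yeast strain is exposed to test compound, and growth is scored relative to vehicle-treated controls.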

[7] = at 5.0 µM (retest, dose inferred, filed as 0.5)
[8] = at 50.0 µM (retest, dose inferred, filed as 5.0)

| Compound | growth inhibition [1, 7] | growth inhibition [1, 8] | growth inhibition ([1]; at 50.0 µM) | growth inhibition [2, 7] | growth inhibition [2, 8] | growth inhibition ([2]; at 50.0 µM) | growth inhibition [3, 7] | growth inhibition [3, 8] | growth inhibition ([3]; at 50.0 µM) | growth inhibition [4, 7] | growth inhibition [4, 8] | growth inhibition ([4]; at 50.0 µM) | growth inhibition [5, 7] | growth inhibition [5, 8] | growth inhibition ([5]; at 50.0 µM) | growth inhibition [6, 7] | growth inhibition [6, 8] | growth inhibition ([6]; at 50.0 µM) |
| --- | --- | --- | --- | --- | --- | --- | --- | --- | --- | --- | --- | --- | --- | --- | --- | --- | --- | --- |
| O=C(CC(=O)c1ccccc1)CC(=O)c1ccccc1Br | 1% | 94% (active) | 71.1% (active) | -1% | 93% (active) | 93.5% (active) | -17% | 93% (active) | 6.6% | -3% | 75% (active) | 85.5% (active) | -1% | 96% (active) | 68.7% | 1% | 96% (active) | 96.5% (active) |
| Cc1ccc(C(=O)/C=C/c2ccccc2)cc1 | 8% | 42% | 52% | -6% | 14% | 13.7% | 1% | 38% | 36.6% | 0% | -22% | -22% | 6% | 19% | 9.3% | 2% | 24% | 82.1% (active) |
| CN1CCCCC1c1cc2c3ccccc3ccn2c1-c1ccccc1 (configuration not stated) | 71% (active) | 95% (active) | 96.5% (active) | 62% | 99% (active) | 98.3% (active) | 75% (active) | 94% (active) | 98.7% (active) | -7% | 92% (active) | 94.8% (active) | 9% | 96% (active) | 98.4% (active) | 69% | 92% (active) | 98.5% (active) |
| O=C1/C(=C/c2cccc([N+](=O)[O-])c2)CCCc2ccccc21 | 4% | 92% (active) | 73.5% (active) | 7% | 94% (active) | 68.8% | 13% | 94% (active) | 83.2% (active) | -5% | 91% (active) | 70.7% (active) | 20% | 94% (active) | 84.8% (active) | 9% | 93% (active) | 75.9% (active) |
| Oc1ccc(N=Nc2ccc(Cl)cc2)cc1O | -30% | 98% (active) | 98.4% (active) | -8% | 98% (active) | 98.3% (active) | 8% | 98% (active) | 98.5% (active) | -7% | 97% (active) | 97.7% (active) | -35% | 98% (active) | 97.8% (active) | -7% | 98% (active) | 98.2% (active) |
| CC(C)(CCCCC(C)(C)NCC1COc2ccccc2O1)NCC1COc2ccccc2O1 (configuration not stated) | 3% | 73% (active) | 94.6% (active) | -8% | 81% (active) | 96% (active) | -10% | 64% | 96.8% (active) | 0% | 76% (active) | 95% (active) | -15% | 79% (active) | 97.4% (active) | 2% | 74% (active) | 96.2% (active) |
| Nc1ccc(SCCCc2c(N)nc(N)nc2N)cc1 | -8% | 4% | 57.5% | 1% | -8% | 92.2% (active) | 27% | 11% | 20.6% | -16% | -17% | 91.8% (active) | -9% | -12% | 95% (active) | 6% | 32% | 82.2% (active) |
| CC[N-]c1nncs1.CC[N-]c1nncs1.CC[N-]c1nncs1.CC[N-]c1nncs1.[Cl][Rh][Cl] | -8% | 95% (active) | 97.7% (active) | 43% | 74% (active) | 97.8% (active) | 11% | 93% (active) | 98.5% (active) | 0% | 77% (active) | 91% (active) | -4% | 77% (active) | 95.6% (active) | 15% | 95% (active) | 97.6% (active) |
| CCCCCCCCCCCC[n+]1ccc(C#N)cc1 | 27% | 81% (active) | 99.2% (active) | 30% | 98% (active) | 95.9% (active) | 28% | 97% (active) | -5.4% | 26% | 78% (active) | 84.4% (active) | 34% | 92% (active) | 47.8% | 16% | 92% (active) | 99.5% (active) |
| C=C(Br)CN(C)CC(=C)Br | 0% | 40% | 82% (active) | 7% | -19% | -17.1% | 4% | -10% | 22.2% | -15% | -50% | 0.15% | -2% | 5% | -15% | -6% | 25% | 62.5% |
| CCCCCCCCCCSCCO | 30% | 88% (active) | 92.7% (active) | 51% | 92% (active) | 94% (active) | 99% (active) | 93% (active) | 93.5% (active) | 78% (active) | 99% (active) | 92.3% (active) | 100% (active) | 97% (active) | 92.5% (active) | 42% | 97% (active) | 92.7% (active) |
| CCCCN1C(=O)C[C@H]2[C@@H]3CCc4cc(OCCN5CCCC5)ccc4[C@H]3CC[C@]2(C)C1=O | 36% | 75% (active) | 56.9% | 30% | 53% | 55.4% | 66% | 90% (active) | 71.5% (active) | 33% | 70% (active) | 73.1% (active) | 57% | 72% (active) | 78.6% (active) | 68% | 78% (active) | 63.6% |
| CC(=O)OCC1OC(N2CCc3cc([N+](=O)[O-])ccc32)C(OC(C)=O)C(OC(C)=O)C1OC(C)=O (configuration not stated) | 2% | -4% | -15.4% | -19% | 20% | -1.35% | 3% | 23% | -9.2% | 7% | -3% | 41.9% | 3% | 1% | -3.25% | 11% | 18% | -16.8% |
| O=C(NCCCCC(NC(=O)OCc1ccccc1)C(=O)Nc1ccc(Nc2ccc(NC(=O)C(CCCCNC(=O)OCc3ccccc3)NC(=O)OCc3ccccc3)cc2)cc1)OCc1ccccc1 (configuration not stated) | 0% | -12% | 99% (active) | -3% | -13% | 99.5% (active) | -2% | -29% | 99.4% (active) | -1% | 0% | 87.7% (active) | 2% | 34% | 99.1% (active) | -1% | -12% | 98.4% (active) |
| O=C1NC(=S)S/C1=C\c1ccc(F)cc1 | -4% | 6% | 76% (active) | 7% | 15% | 85.7% (active) | 2% | 22% | 74.1% (active) | -9% | 1% | 64.8% | -2% | 0% | 57% | -4% | 4% | 80.3% (active) |
| O=C(O)c1ccc([N+](=O)[O-])cc1.[Ag] | 99% (active) | 99% (active) | 98.8% (active) | 100% (active) | 99% (active) | 99.3% (active) | 99% (active) | 99% (active) | 99.5% (active) | 99% (active) | 99% (active) | 98.9% (active) | 99% (active) | 99% (active) | 99.2% (active) | 99% (active) | 99% (active) | 99.2% (active) |
| O=C(C(=O)c1ccc(Cc2ccc(C(=O)C(=O)c3ccccc3)cc2)cc1)c1ccccc1 | -1% | -20% | 6.45% | 0% | -4% | 6.4% | 1% | 1% | -15.6% | 3% | -17% | 27.4% | 2% | -22% | 0.8% | 2% | -17% | 12.2% |
| Cc1cccc(/C=N/NC(=S)Nc2ccc(Cl)cc2)n1 | 6% | 98% (active) | 70% (active) | 0% | 97% (active) | 81.8% (active) | -5% | 98% (active) | 87% (active) | -25% | 96% (active) | 86.5% (active) | -12% | 98% (active) | 87.2% (active) | 35% | 98% (active) | 88.8% (active) |
| Cc1ccc(S(=O)(=O)NCCSSCCNS(=O)(=O)c2ccc(C)cc2)cc1 | -4% | 95% (active) | 93.5% (active) | -3% | 97% (active) | 96% (active) | -2% | 98% (active) | 96.6% (active) | -6% | 96% (active) | 94% (active) | 1% | 95% (active) | 94.3% (active) | 1% | 96% (active) | 95.4% (active) |
